A short description of assay [1]: ATG_TAL_CIS: Attagene CIS-FACTORIAL HepG2 Assay for human TAL Basal Promoter (AID 2282966).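 Also: background control endpoint measuring basal TAL promoter reporter mRNA not a specific factor.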 Particulars: HepG2 Attagene cis-factorial TAL promoter reporter; actives raise or lower the signal. The method, boiled down:
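HepG2, transient MRTU transfection, 24 h compound exposure; RNA → oligo(dT) RT → PCR → 6-FAM primer extension → HpaI digest → CE fluorescence. Bidirectional curve fit vs DMSO. Background-control readout.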

The nature of assay [2]: ATG_TGFb_CIS: Attagene CIS-FACTORIAL HepG2 Assay for human Transforming Growth Factor (TGF) (AID 2282967). Particulars: HepG2 Attagene CIS TGFb reporter, mRNA transcription; actives raise or lower the signal. In short, it runs like this: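 Endogenous TGFB1-linked transcription factor activity read as reporter mRNA via RT-PCR and capillary electrophoresis, 24 h after dosing transiently transfected HepG2 cells. Gain or loss of signal fitted relative to DMSO.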

A short description of assay [3]: ATG_VDRE_CIS: Attagene CIS-FACTORIAL HepG2 Assay for human Vitamin D Receptor Element (VDRE) (AID 2282968). Particulars: HepG2 VDRE cis-reporter transcription, actives raise or lower the signal. The method, boiled down:
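Readout is VDRE-driven reporter mRNA reflecting endogenous factor activity in human HepG2 cells, sampled 24 h post-dose. Quantification used labelled RT-PCR products separated by capillary electrophoresis; bidirectional analysis relative to DMSO.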

Assay [4] has as its target Steroid hormone receptor ERR1 (Homo sapiens) (UniProt P11474). As to the kind of experiment: ATG_ERRa_TRANS: Attagene TRANS-FACTORIAL HepG2 Assay for human Estrogen-Related Receptor alpha (ERRa) (AID 2282971; active = hit-call score of the fitted dose curve at least 0.9, where 1 is the maximum). Particulars: HepG2 Attagene TRANS reporter, ERRa transactivation. The method, boiled down: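 Transfected HepG2, 24 h dosing, ERRa-Gal4 chimera driving GAL4-UAS reporter. Readout: reporter mRNA via RT-PCR plus capillary electrophoresis (fluorescence). Positive direction vs DMSO control.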

The target of assay [5] is X-box-binding protein 1 (Homo sapiens) (UniProt P17861). As to the kind of experiment: ATG_Xbp1_CIS: Attagene CIS-FACTORIAL HepG2 Assay for human X-box Binding Protein 1 (XBP1) (AID 2282972). The settings on record: HepG2 XBP1 cis-element reporter, Attagene multiplex; actives raise or lower the signal. In short, it runs like this:
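Reporter transcripts were quantified by RT-PCR with fluorescent primer extension and capillary electrophoresis after 24 h chemical exposure. Cells: transiently transfected HepG2 carrying cis-regulated reporter constructs; data fitted bidirectionally relative to DMSO.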

Assay [6] is described as follows: ATG_M_19_TRANS: Attagene TRANS-FACTORIAL HepG2 Assay for M19 Transcription Factor (Internal Marker) (AID 2282974; active = hit-call score of the fitted dose curve at least 0.9, where 1 is the maximum). The settings on record: HepG2 Attagene TRANS-FACTORIAL M19 internal marker reporter. The method, boiled down: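 HepG2 transiently transfected with GAL4-UAS multiplex reporter constructs, exposed 24 h; reporter RNA quantified by RT-PCR, 6-FAM labeling, HpaI digestion and capillary electrophoresis; internal background marker fitted upward versus DMSO.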

The nature of assay [7]: ATG_GAL4_TRANS: Attagene TRANS-FACTORIAL HepG2 Assay for GAL4 (Internal Marker) (AID 2282976; active = hit-call score of the fitted dose curve at least 0.9, where 1 is the maximum). Particulars: HepG2 Attagene TRANS GAL4 internal marker reporter. The method, boiled down:
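RT-PCR/capillary electrophoresis readout of reporter mRNA. HepG2, transient MRTU transfection (GAL4-UAS reporters), 24 h compound exposure. Background-control endpoint, positive direction vs DMSO baseline.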

Assay [8] addresses Hepatocyte nuclear factor 4-alpha (Homo sapiens) (UniProt P41235). As to the kind of experiment: ATG_HNF4a_TRANS: Attagene TRANS-FACTORIAL HepG2 Assay for human Hepatocyte Nuclear Factor 4 alpha (HNF4a) (AID 2282982; active = hit-call score of the fitted dose curve at least 0.9, where 1 is the maximum). Particulars: HepG2 HNF4a transactivation reporter, mRNA readout. The method, boiled down: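 Activity of an exogenous HNF4a–Gal4 fusion scored as induced GAL4-UAS reporter transcripts after 24 h chemical exposure of transfected human HepG2 cells. Read-out via RT-PCR with 6-FAM labelling and capillary electrophoresis; rise over DMSO baseline.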

Assay [9] concerns the target Nuclear respiratory factor 1 (Homo sapiens) (UniProt Q16656). Briefly: ATG_NRF1_CIS: Attagene CIS-FACTORIAL HepG2 Assay for human Nuclear Respiratory Factor 1 (NRF1) Orphan Gene (AID 2282987). The settings on record: HepG2 NRF1 cis-element reporter, Attagene multiplex; actives raise or lower the signal. The method, boiled down: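 HepG2 cells transiently transfected with multiple cis-regulated reporter units, exposed 24 h. Reporter mRNAs measured by RT-PCR, fluorescent labelling, HpaI digestion and capillary electrophoresis; bidirectional fitting against DMSO.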

Assay [10] can be described thus: ATG_NFI_CIS: Attagene CIS-FACTORIAL HepG2 Assay for human Nuclear Factor I (NFI) (AID 2282989). The settings on record: HepG2 cis-regulatory reporter, NFI response element transcription; actives raise or lower the signal. The method, boiled down: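 Reporter transcripts were measured by RT-PCR with fluorescent primer extension and capillary electrophoresis 24 h post-treatment. HepG2 cells carried transiently transfected cis-regulated reporter constructs reporting endogenous factor activity; gain or loss fitted against DMSO baseline.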

For assay [11], the target named is Nuclear receptor subfamily 1 group I member 3 (Homo sapiens) (UniProt Q14994). Briefly: ATG_CAR_TRANS: Attagene TRANS-FACTORIAL HepG2 Assay for human Constitutive Androstane Receptor (CAR) (AID 2282969; active = hit-call score of the fitted dose curve at least 0.9, where 1 is the maximum;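 also: activators raise reporter mRNA above DMSO so AC50 marks induction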). Particulars: HepG2 Attagene TRANS-FACTORIAL CAR reporter. The method, boiled down: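 Signal is reporter mRNA induction relative to DMSO, measured 24 h after dosing by RT-PCR with fluorescent primer extension and capillary electrophoresis. Human HepG2 liver cells carried transiently transfected chimeric NR-Gal4/GAL4-UAS reporter constructs.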

Assay [12] deals with Glucocorticoid receptor (Homo sapiens) (UniProt P04150). Briefly: ATG_GR_TRANS: Attagene TRANS-FACTORIAL HepG2 Assay for human Glucocorticoid Receptor (GR) (AID 2282978; active = hit-call score of the fitted dose curve at least 0.9, where 1 is the maximum;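 also: activators score as hits since higher reporter transcript over DMSO is fitted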). The settings on record: HepG2 Attagene TRANS GR reporter, mRNA transcription. The method, boiled down:
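HepG2 cells transiently transfected with GAL4-UAS reporter units and exogenous GR-Gal4 chimera, dosed 24 h. Reporter mRNA by RT-PCR, FAM labeling, HpaI digest and capillary electrophoresis; gain-of-signal fit versus DMSO.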

The target in assay [13] is Bile acid receptor (Homo sapiens) (UniProt Q96RI1). Briefly: ATG_FXR_TRANS: Attagene TRANS-FACTORIAL HepG2 Assay for Farnesoid X Receptor (FXR) (AID 2282979; active = hit-call score of the fitted dose curve at least 0.9, where 1 is the maximum;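 also: hits raise reporter mRNA above DMSO so AC50 marks FXR activation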). The settings on record: HepG2 Attagene TRANS FXR-GAL4 reporter transcription. In short, it runs like this:
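Read-out: fluorescent reporter transcripts quantified by capillary electrophoresis after RT-PCR of total RNA. Source cells were HepG2 transiently carrying chimeric NR-GAL4 plus GAL4-UAS reporter units, dosed 24 h. Activity fitted upward relative to DMSO baseline.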

Assay [14] concerns the target Oxysterols receptor LXR-alpha (Homo sapiens) (UniProt Q13133). As to the kind of experiment: ATG_LXRa_TRANS: Attagene TRANS-FACTORIAL HepG2 Assay for human Liver X Receptor alpha (LXRa) (AID 2282980; active = hit-call score of the fitted dose curve at least 0.9, where 1 is the maximum). The settings on record: HepG2 Attagene TRANS reporter, LXRa transactivation. In short, it runs like this: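 Read-out: reporter transcript levels by RT-PCR plus capillary electrophoresis, fluorescence intensity. Transiently transfected HepG2, exogenous NR-GAL4 chimera, GAL4-UAS reporters; 24 h compound exposure. Activity = increase over DMSO negative control.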

A short description of assay [15]: ATG_M_06_TRANS: Attagene TRANS-FACTORIAL HepG2 Assay for M06 Transcription Factor (Internal Marker) (AID 2282983; active = hit-call score of the fitted dose curve at least 0.9, where 1 is the maximum). Particulars: HepG2 Attagene TRANS M06 internal marker reporter. The method, boiled down:
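Read-out: fluorescent reporter cDNA fragments resolved by capillary electrophoresis after RT-PCR and HpaI cut. Source cells were HepG2 carrying transfected multi-reporter GAL4 constructs, dosed 24 h. Increase over DMSO control analysed.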

The target of assay [16] is Nuclear receptor subfamily 4 group A member 2 (Homo sapiens) (UniProt P43354). As to the kind of experiment: ATG_NURR1_TRANS: Attagene TRANS-FACTORIAL HepG2 Assay for human Nuclear Receptor Related Protein 1 (NURR1) (AID 2282985; active = hit-call score of the fitted dose curve at least 0.9, where 1 is the maximum). Particulars: HepG2 Attagene TRANS reporter, mRNA readout. The method, boiled down: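 Reporter transcript induction, measured by RT-PCR with fluorescent labelling, HpaI digestion and capillary electrophoresis, after 24 hr dosing of human HepG2 cells transiently expressing an exogenous NR-Gal4 fusion with GAL4-UAS-driven reporters; DMSO as baseline.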

For assay [17], the target named is Transcriptional activator Myb (Homo sapiens) (UniProt P10242). As to the kind of experiment: ATG_Myb_CIS: Attagene CIS-FACTORIAL HepG2 Assay for human Myeloblastosis (Myb) Proto-Oncogene Transcription Factor (AID 2282986). The settings on record: HepG2 Attagene CIS-FACTORIAL Myb reporter transcription; actives raise or lower the signal. In short, it runs like this: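 Transiently transfected HepG2 cells carrying a multiplexed cis-promoter reporter set report endogenous Myb activity after 24 h compound exposure. Reporter mRNA is read by RT-PCR with capillary electrophoresis of fluorescent products, fitted bidirectionally against DMSO.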

Assay [18] deals with Oxysterols receptor LXR-beta (Homo sapiens) (UniProt P55055). As to the kind of experiment: ATG_LXRb_TRANS: Attagene TRANS-FACTORIAL HepG2 Assay for human Liver X Receptor beta (LXRb) (AID 2282981; active = hit-call score of the fitted dose curve at least 0.9, where 1 is the maximum). Particulars: HepG2 Attagene TRANS GAL4-LXRb reporter, mRNA. In short, it runs like this: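 After 24 h chemical treatment of transfected HepG2 cells carrying exogenous NR-Gal4 chimeras, reporter mRNA was quantified by fluorescent RT-PCR and capillary electrophoresis; activity taken as increase over DMSO controls.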

The nature of assay [19]: ATG_M_32_TRANS: Attagene TRANS-FACTORIAL HepG2 Assay for M32 Transcription Factor (Internal Marker) (AID 2282984; active = hit-call score of the fitted dose curve at least 0.9, where 1 is the maximum;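 also: transcript level of a background control reporter unit measured by RT-PCR and capillary electrophoresis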). The settings on record: HepG2 Attagene TRANS M32 internal marker reporter. In short, it runs like this:
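Internal background reporter in transfected HepG2: after 24 h chemical exposure, RNA reverse-transcribed, reporter cDNA amplified, fluorescently labelled and HpaI-cut, then sized by capillary electrophoresis. Gain of signal fitted against DMSO control.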

Records with an inconclusive call do not appear. Calls of active or inactive are those of the source. The calls were made as follows, unless noted: active = hit-call score of the fitted dose curve at least 0.9, where 1 is the maximum; inactive = score below 0.9.

Chain of Nuclear receptor subfamily 4 group A member 2 (Homo sapiens) (P43354 whole entry, looked up, the tested form may be a part): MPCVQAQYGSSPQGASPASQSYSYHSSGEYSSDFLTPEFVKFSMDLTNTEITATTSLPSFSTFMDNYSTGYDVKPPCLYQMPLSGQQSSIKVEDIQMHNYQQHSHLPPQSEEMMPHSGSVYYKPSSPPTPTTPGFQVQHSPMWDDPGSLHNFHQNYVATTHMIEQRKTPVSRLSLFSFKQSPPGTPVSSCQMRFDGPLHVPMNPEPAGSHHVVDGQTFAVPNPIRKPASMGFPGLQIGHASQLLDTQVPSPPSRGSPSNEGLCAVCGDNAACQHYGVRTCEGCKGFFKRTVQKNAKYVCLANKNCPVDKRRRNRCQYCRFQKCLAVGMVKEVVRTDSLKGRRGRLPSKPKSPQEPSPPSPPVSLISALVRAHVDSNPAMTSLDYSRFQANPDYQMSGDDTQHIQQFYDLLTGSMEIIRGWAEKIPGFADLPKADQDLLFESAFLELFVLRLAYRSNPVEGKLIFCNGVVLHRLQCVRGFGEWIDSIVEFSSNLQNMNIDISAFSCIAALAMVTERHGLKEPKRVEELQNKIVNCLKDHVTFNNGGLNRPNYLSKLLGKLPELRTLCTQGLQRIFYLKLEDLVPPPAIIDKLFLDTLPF
Chain of Transcriptional activator Myb (Homo sapiens) (P10242 whole entry, looked up): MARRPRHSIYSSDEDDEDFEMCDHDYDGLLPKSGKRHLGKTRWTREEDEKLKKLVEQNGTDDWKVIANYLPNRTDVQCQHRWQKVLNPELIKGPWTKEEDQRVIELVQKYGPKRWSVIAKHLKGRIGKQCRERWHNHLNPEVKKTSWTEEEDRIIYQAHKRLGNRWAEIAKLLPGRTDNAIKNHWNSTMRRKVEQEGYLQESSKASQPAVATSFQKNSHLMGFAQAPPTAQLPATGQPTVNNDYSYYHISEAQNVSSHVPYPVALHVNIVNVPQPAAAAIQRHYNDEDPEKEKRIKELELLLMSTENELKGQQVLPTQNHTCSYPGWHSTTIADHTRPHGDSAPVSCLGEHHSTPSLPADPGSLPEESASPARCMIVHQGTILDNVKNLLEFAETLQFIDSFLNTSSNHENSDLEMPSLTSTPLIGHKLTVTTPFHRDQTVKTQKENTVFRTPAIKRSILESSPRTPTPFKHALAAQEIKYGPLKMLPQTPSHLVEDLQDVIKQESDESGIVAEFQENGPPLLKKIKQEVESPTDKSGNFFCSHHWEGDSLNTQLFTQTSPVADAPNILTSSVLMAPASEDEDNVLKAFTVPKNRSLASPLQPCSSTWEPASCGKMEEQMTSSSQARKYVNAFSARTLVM
Chain of X-box-binding protein 1 (Homo sapiens) (P17861 whole entry, looked up): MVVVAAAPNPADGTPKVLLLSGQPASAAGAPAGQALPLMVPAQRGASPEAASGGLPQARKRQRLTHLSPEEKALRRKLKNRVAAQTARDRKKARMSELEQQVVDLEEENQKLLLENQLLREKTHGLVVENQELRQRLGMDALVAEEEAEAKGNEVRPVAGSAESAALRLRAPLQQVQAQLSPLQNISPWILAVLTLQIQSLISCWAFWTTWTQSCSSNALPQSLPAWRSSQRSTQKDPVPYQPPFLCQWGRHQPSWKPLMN
Chain of Nuclear receptor subfamily 1 group I member 3 (Homo sapiens) (Q14994 whole entry, looked up, the tested form may be a part): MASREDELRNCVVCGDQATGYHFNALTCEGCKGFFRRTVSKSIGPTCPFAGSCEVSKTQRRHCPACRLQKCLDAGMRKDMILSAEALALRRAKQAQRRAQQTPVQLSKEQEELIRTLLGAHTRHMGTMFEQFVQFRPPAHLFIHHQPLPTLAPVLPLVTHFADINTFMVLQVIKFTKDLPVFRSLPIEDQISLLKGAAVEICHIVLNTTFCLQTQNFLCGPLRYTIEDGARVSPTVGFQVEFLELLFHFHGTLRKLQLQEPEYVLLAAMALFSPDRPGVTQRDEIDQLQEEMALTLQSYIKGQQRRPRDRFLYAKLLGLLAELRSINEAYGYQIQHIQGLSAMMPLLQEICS
Chain of Nuclear respiratory factor 1 (Homo sapiens) (Q16656 whole entry, looked up): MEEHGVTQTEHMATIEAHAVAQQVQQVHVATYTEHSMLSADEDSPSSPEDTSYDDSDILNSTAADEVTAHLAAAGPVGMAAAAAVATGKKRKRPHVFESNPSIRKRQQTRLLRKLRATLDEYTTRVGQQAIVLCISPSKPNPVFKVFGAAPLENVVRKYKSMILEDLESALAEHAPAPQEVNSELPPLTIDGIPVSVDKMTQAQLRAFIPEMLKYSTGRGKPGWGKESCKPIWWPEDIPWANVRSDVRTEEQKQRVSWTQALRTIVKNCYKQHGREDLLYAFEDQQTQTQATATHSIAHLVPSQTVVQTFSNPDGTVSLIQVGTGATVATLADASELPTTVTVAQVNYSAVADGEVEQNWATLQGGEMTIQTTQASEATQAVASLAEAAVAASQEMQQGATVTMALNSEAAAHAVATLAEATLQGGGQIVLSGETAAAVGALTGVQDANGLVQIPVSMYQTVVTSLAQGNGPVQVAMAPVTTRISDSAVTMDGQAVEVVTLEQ
Chain of Glucocorticoid receptor (Homo sapiens) (P04150 whole entry, looked up, the tested form may be a part): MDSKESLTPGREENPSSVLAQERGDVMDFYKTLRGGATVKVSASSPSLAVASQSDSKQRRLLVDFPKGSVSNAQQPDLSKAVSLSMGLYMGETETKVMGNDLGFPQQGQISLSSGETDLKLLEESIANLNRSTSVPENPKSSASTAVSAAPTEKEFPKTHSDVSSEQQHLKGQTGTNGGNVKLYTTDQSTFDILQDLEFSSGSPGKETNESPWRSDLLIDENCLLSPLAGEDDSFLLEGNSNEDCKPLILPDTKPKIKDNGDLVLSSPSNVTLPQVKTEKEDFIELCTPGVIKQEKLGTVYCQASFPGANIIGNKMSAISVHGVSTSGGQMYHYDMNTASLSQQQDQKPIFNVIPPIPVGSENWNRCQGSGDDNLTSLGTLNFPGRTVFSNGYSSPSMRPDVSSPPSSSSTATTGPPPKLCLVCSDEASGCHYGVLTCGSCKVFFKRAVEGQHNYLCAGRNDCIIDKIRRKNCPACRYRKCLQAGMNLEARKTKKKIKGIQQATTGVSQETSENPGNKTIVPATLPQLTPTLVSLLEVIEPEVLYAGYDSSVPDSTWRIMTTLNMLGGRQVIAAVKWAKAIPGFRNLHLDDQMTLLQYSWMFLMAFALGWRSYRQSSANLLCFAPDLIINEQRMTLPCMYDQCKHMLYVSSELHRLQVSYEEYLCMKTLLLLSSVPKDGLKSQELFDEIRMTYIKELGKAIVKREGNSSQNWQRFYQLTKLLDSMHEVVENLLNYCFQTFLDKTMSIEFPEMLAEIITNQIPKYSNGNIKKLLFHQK
Chain of Oxysterols receptor LXR-alpha (Homo sapiens) (Q13133 whole entry, looked up, the tested form may be a part): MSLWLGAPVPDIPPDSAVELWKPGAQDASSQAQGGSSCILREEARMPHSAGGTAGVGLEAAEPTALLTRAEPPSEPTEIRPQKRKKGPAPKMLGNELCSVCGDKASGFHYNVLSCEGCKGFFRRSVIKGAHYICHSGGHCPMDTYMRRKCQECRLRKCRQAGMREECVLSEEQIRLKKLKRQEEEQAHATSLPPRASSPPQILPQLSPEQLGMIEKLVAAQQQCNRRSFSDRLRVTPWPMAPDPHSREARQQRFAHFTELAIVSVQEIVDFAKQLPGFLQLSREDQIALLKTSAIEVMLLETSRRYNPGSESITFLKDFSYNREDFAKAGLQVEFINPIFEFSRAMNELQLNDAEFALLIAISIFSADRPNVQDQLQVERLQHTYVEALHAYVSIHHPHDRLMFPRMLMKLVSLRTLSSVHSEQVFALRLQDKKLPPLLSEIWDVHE
Chain of Bile acid receptor (Homo sapiens) (Q96RI1 whole entry, looked up, the tested form may be a part): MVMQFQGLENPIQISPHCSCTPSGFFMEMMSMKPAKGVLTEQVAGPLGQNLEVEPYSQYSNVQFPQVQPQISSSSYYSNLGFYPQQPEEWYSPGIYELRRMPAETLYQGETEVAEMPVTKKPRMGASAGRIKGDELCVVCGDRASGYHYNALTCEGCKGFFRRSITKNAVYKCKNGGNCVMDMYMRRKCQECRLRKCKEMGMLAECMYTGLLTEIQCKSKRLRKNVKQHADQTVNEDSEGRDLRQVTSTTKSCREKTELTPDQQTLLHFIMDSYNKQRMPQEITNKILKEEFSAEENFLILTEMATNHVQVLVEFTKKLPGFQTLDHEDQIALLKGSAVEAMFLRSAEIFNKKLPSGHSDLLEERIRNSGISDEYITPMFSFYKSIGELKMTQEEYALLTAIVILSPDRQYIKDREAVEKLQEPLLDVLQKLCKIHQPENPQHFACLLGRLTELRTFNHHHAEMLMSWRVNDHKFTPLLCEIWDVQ
Chain of Oxysterols receptor LXR-beta (Homo sapiens) (P55055 whole entry, looked up, the tested form may be a part): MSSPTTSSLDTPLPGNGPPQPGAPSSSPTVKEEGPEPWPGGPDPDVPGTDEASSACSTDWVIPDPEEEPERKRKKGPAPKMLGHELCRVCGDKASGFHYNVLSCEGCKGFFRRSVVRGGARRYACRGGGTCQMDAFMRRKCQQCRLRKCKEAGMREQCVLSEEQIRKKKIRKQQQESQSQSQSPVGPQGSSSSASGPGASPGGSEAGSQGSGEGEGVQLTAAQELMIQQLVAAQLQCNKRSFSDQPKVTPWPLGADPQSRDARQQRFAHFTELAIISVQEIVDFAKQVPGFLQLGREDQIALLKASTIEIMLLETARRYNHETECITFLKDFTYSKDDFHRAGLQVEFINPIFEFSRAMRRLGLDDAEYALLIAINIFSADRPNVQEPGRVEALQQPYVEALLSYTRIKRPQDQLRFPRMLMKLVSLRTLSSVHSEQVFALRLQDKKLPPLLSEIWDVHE
Chain of Hepatocyte nuclear factor 4-alpha (Homo sapiens) (P41235 whole entry, looked up, the tested form may be a part): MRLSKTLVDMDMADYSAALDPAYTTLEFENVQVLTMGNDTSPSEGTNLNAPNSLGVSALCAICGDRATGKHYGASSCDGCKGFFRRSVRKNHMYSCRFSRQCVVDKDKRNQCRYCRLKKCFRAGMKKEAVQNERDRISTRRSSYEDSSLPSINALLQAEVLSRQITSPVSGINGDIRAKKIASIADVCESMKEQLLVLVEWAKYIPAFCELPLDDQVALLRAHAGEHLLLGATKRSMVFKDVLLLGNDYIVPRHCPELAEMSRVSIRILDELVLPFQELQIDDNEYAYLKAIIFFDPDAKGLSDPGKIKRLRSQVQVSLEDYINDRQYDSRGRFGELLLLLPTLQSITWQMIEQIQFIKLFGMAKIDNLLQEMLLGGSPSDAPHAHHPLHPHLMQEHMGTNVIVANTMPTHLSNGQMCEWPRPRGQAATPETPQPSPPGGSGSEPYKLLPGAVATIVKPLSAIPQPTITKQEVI

As to `CCCCC(CC)COC(C)=O` (centres undefined), the outcome in assay [1], in assay [2], in [3], in assay [4], in [5] and in [6] was inactive. The compound was called inactive in [7], in assay [8], in assay [9] and in assay [10].
Take `C=CC(C)C#N` (centres undefined): the call in assay [1], in assay [2], in assay [3], in [11], in [5] and in assay [7] was inactive. Further, the compound was called inactive in assay [12], in [13], in assay [14], in assay [15], in assay [16] and in assay [17]. The result in assay [9] and in assay [10] was inactive.
Broadly, the AC50 is the concentration at which the activity in the assay is half-maximal. With `NCCNc1cccc2ccccc12`, the compound was classed as inactive in [1], in assay [2], in [11], in [12], in assay [14] and in assay [18]. Besides, the compound was classed as inactive in assay [8], in [15], in assay [19], in assay [16], in [17] and in [9]. Moreover, the AC50 in assay [3] was 155 µM (active); in assay [5], 161 µM (active); in assay [10], 178 µM (active).
Turning to `CCCC(=O)C(CC)Sc1ccoc1C` (centres undefined), the call in assay [1], in assay [2], in assay [11], in assay [15], in assay [19] and in [16] was inactive. For the same compound, the result in assay [17], in [9] and in assay [10] was inactive. Also, the AC50 in [3] was 26.7 µM (active); in assay [5], 25.8 µM (active).
With `CC1(C)C2=CCCC(C)(C)[C@]23CC[C@H]1C3`, the call in assay [1], in assay [11], in [5], in assay [12], in assay [13] and in [14] was inactive. Besides, the result in assay [18], in assay [15], in [19], in assay [16], in assay [9] and in assay [10] was inactive. The concentration at half-maximal activity (AC50) was 100 µM (active) in assay [2] and 2 µM (active) in assay [3].

The values above are taken from PubChem BioAssay (EPA / NIEHS).
